Source: PubChem
Compounds with a hit are over-represented: about 5.2% of the library has one in this group of screens.
Coupling enz: qHTS Assay for Inhibitors of Fructose-1,6-bisphosphate Aldolase from Giardia Lamblia: Coupling assay counterscreen; coupling enzyme system counterscreen, AmpLite Red fluorescence; activity change, negative = inhibition, % at 58.2 µM, hits read low; 290,000 compounds, 0.67% hits; AID 2472, 2010; in the data active = activity change below about -30%
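Counterscreen lacking aldolase: glyceraldehyde-3-phosphate coupling-enzyme reagent preincubated 10 min at RT with compound (at 57.5 uM final), then substrate/coupling system with AmpLite Red added; fluorescence read at 525/598 nm after 20 min RT.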
Tau fluor cs: Counterscreen qHTS for Inhibitors of Tau Fibril Formation, Fluorescence Polarization; tau K18 P301L Alexa594 fluorescence, heparin fibrillization; AID 1463, 2008; 280,000 compounds, 0.93% hits; Potency, µM (titrated, usually from 57.7 µM), for the others: at the highest dose activity change, negative = decrease; note: potency is the fitted concentration of half-maximal effect; nearly all actives have a fitted effect of over 55% in size
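Human tau K18 P301L (15 uM unlabeled, 0.24 uM Alexa 594-labeled) in 100 mM sodium acetate pH 7 with 20 uM heparin, 6 hr at 37 C. ThT 30 uM added, 1 hr ambient; Alexa 594 FP and total fluorescence read at 555/632 nm.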
Sfp PPTase inh: qHTS Assay for Inhibitors of Bacillus subtilis Sfp phosphopantetheinyl transferase (PPTase); 4'-phosphopantetheinyl transferase ffp (Bacillus subtilis), Q9F4F7; Biochemical Sfp PPTase activity, qHTS; Potency, µM, for inactives: largest response in the series, negative = inhibition, usual class: inhibitors; 310,000 compounds, 3.5% hits; AID 1490, 2009;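 note: the enzyme is Sfp with the accession as filed and its product quenches rhodamine fluorescence; potency is the fitted concentration of half-maximal effect; 0% = enzyme reaction without inhibitor and -100% = no enzyme wells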
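Sfp 15 nM + cpd, 15 min RT; start w/ rhodamine-CoA 5 uM, BHQ-2-YbbR 12.5 uM (final); 50 mM Hepes pH 7.6, 10 mM MgCl2, 0.01% NP-40, 0.01% BSA; read 525/598 nm at 0 and 30 min.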
Tau fibril ThT: qHTS for Inhibitors of Tau Fibril Formation, Thioflavin T Binding. recombinant tau K18 P301L (four-repeat tau fragment), heparin-induced fibrillization, ThT fluorescence. Potency, µM (highest dose often 57.4 µM), for the others: top-dose activity, negative = inhibition, most hits filed as inhibitors. 270,000 compounds, 2.1% hits; note: potency is the fitted concentration of half-maximal effect; nearly all actives have a fitted effect of over 55% in size
Target sequence (P10636 561-689 P618L limits assumed): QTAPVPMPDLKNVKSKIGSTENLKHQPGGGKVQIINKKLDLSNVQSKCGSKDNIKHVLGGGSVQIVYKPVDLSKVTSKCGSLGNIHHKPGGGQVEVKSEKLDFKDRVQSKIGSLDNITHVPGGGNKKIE
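K18 P301L tau (15 uM + 0.24 uM Alexa 594-tagged), heparin 20 uM, NaOAc pH 7, 6 h 37 C; ThT 30 uM, 1 h RT, ex 450/em 510 nm.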
Tau FP inhib: qHTS for Inhibitors of Tau Fibril Formation, Fluorescence Polarization; Microtubule-associated protein tau (Homo sapiens), P10636; K18 P301L tau heparin fibrillization, Alexa594 FP, 6 h; Potency, µM (doses to about 57.7 µM), without a hit: at the highest dose activity, negative = inhibition, usual class: inhibitors; 280,000 compounds, 0.39% hits; AID 1468, 2008; note: potency is the fitted concentration of half-maximal effect; nearly all actives have a fitted effect of over 55% in size
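Human tau K18 […] P301L fragment, 15 uM unlabeled plus 0.24 uM Alexa 594-labeled tau (final), with compound and 20 uM heparin in 100 mM sodium acetate pH 7; 6 hr at 37 C, then Alexa 594 FP read.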
Starred values were filed as active, the others as inactive; ? = inconclusive; . = not tested or not shown; ! = not confirmed by another sample; [ ] = remark or other dose. Unless noted, calls come from the whole dose curve; as a rule, active = well fitted curve in the direction sought with a large enough effect; inconclusive = small, poorly fitted or top-dose-only effect, or another doubt; inactive = no such curve, though single readings can be large; an effect the other way counts as inactive or inconclusive. Unless noted, % is set by controls: 0 for no effect and ±100 for the full control effect.

SMILES	Coupling enz	Tau fluor cs	Sfp PPTase inh	Tau fibril ThT	Tau FP inhib
C=CCOC(=O)C1=C(C)N(C)C(=O)NC1c1cc2c(cc1Br)OCO2 (stereo unspecified)	5	-9%	-9%	-16%	-8%
O=[n+]1ccn([O-])c2ccccc21	.	.	4%	.	.
CC(=O)Nc1ccc(S(=O)(=O)Nc2cccc3cccnc23)cc1	-4	.	-7%	.	.
c1coc(-c2nc(-c3ccco3)c(-c3ccco3)nc2-c2ccco2)c1	-14	?	35µM*	7.9µM*	11µM*
COc1ccc2cc3c(N)nn(C(=O)Cc4c[nH]c5ccccc45)c3nc2c1	-3	20µM*[quencher]	-14%	.	3%
C=CC1=C2C=C(C3CC3)N(C3CCCC3)C=C2C(=O)C(C)(OC(=O)c2ccco2)C1=O (stereo unspecified)	-42*	-3%[11.6 µM]	0%	-6%[11.5 µM]	0%[11.6 µM]
O=C(NCCN1CCOCC1)C1(C(F)(F)F)C/C(=C\CCO)CCCO1 (stereo unspecified)	2	.	-2%	.	.
CC(C)c1ccc2nc3sc(C(=O)N4CCc5ccccc5C4)c(N)c3cc2c1	-1	?	-30%	13µM*	8%
CC(C)N(CCNS(=O)(=O)c1ccc(Cl)cc1)C(C)C	6	1%	-10%	-6%	3%
Oc1ccc2ccccc2c1/C=N/c1nc2c(s1)CCCC2	-40*	?	-2%	32µM*	?
CC(=O)OC[C@@H]1O[C@H](C/C=N\O[C@@H](C)CN2CCCc3nc(C)c(C)cc32)C=C[C@@H]1OC(C)=O	0	-7%[11.6 µM]	-7%	-6%[11.5 µM]	-10%[11.6 µM]
Nc1ccccc1C(=O)C[C@H](N)C(=O)O	.	-2%	71µM*	-7%	-2%
Clc1cnc(N/N=C/c2cccs2)c(Cl)c1	-2	-18%	-11%	?	2%
COc1ccc(-c2noc(Cn3c(=O)c4ccccc4n(CC(=O)Nc4cccc(OC)c4)c3=O)n2)cc1	.	-29%	.	27%	?
CN1C(=O)/C(=C2/C=Cc3ccccc3N2CCCS(=O)(=O)O)SC1=S	-10	-18%	-17%	25µM*	5%
COc1cc2[nH]c(=S)n(Cc3ccc(C)cc3)c(=O)c2cc1OC	2	-25%	56µM*	?	?
Clc1ccc(C(c2ccccc2)c2c[nH]c3ccccc23)s1 (stereo unspecified)	.	6%	.	5%	-3%
N#CC1=C(N)Oc2n[nH]c(-c3cccnc3)c2C1c1cc(F)ccc1F (stereo unspecified)	2	-20%	-14%	?	-5%
CCOc1ccc(-c2nnc(N(CC)C(=O)C3CCC3)s2)cc1	2	-3%	40µM*	-13%	9%
Cc1nc(NC(=O)c2ccccc2)sc1-c1csc(NCc2ccco2)n1	-3	?	18µM*	?	4%
CSc1ccccc1NC(=O)C1CCCO1 (stereo unspecified)	1	6%	79µM*	-5%	-1%
CCCn1c(/C=N/Nc2nc3ccccc3[nH]2)nc2ccccc21	6	?	?	?	?
COc1cc(C)ccc1OCCCn1c(-c2ccc(Cl)cc2)nc2ccccc2c1=O	.	-7%	.	-3%	2%
Cc1cc2c(cc1C)NC(CC(=O)Nc1ccccc1)C(=O)N2 (stereo unspecified)	.	-26%	.	?	8%
CCCCNC(=O)C(CC)Sc1nc2sc(C(=O)OC)c(C)c2c(=O)n1N (stereo unspecified)	0	4%	50µM*	-3%	-4%
SMILES	Coupling enz	Tau fluor cs	Sfp PPTase inh	Tau fibril ThT	Tau FP inhib
CC(C)(C)c1ccc(-c2nnc3sc(-c4ccccn4)nn23)cc1	-4	-22%	45µM*	?	?
Oc1ccc(C2=CSC3=NCCN23)cc1O	-5	.	89µM*	.	.
O=C1NCN(c2ccccc2)C12CCN(CCCC(c1ccc(F)cc1)c1ccc(F)cc1)CC2	-3	?	79µM*!	?	?
Cc1ccc(C)c(-n2c(-c3cccnc3)n[nH]c2=S)c1	5	-1%	-22%	-3%	-3%
Cc1ccc(-c2nc(-c3cccs3)c(-c3cccs3)[nH]2)cc1	.	?	.	-10%	7%
Cn1nnnc1SCCCNCc1ccc(-c2ccc(Br)cc2)o1	.	-12%	.	-7%	3%
COc1ccc(-c2nc(SCC(=O)NCCc3ccc(OC)c(OC)c3)n[nH]2)cc1	.	1%	.	?	-1%
CN(C)S(=O)(=O)c1ccc(Cl)c(NC(=O)COC(=O)c2ccc3c(c2)NC(=O)CS3)c1	1	-30%	25µM*	-20%	-15%
Cc1cc2c(C)nc(N/N=C/c3ccc(F)cc3)nc2o1	2	-15%	-16%	?	6%
Cc1cccc2nc(COc3ccc(-c4ccccc4)cc3)cn12	0	-29%	45µM*	?	-6%
CS/C(N)=N/N=C/c1ccc([N+](=O)[O-])cc1	-5	-4%	79µM*	?	2%
COc1ccc(S(=O)(=O)c2c(Nc3c(C)cccc3C)sc(C(=O)c3ccc(F)cc3)c2N)cc1	.	-3%	.	3%	-3%
Cc1ccc(CNS(=O)(=O)c2cc(C(=O)Nc3cccc(C(F)(F)F)c3)ccc2F)cc1	.	?	.	22%	14µM*
O=S1(=O)C2CC3CCC2(CN1Cc1cccc(F)c1)O3 (stereo unspecified)	0	.	16%	.	.
CC(=O)N1CN(Cc2ccccn2)Cc2c1sc1c2CCCC1	-7	-5%	45µM*	?	-7%
CCc1ccc(NC(=O)c2ccc3c(O)c(S(=O)(=O)c4ccc(Cl)cc4)c(=O)[nH]c3c2)cc1	.	3%	.	18%	-2%
COc1ccccc1NC(=O)Nc1nn(C)c2cccc(N(C)C)c12	-34*	?	-10%	.	12%
Cc1ccc(NC(=O)Cn2c(=O)c(CNc3ccccc3)cc3cc4c(cc32)OCCO4)cc1	.	?	.	-13%	?
CCN(CC)CCN(Cc1cc2cc3c(cc2[nH]c1=O)OCCO3)C(=S)NCC1CCCO1 (stereo unspecified)	-23	2%	5µM*	9%	-4%
NC(=O)CC(NC(=O)c1ccccc1)c1ccc(NCCc2ccc(Cl)cc2)c([N+](=O)[O-])c1 (stereo unspecified)	-2	?	-27%	13µM*	-12%
Cc1ccc(CS(=O)(=O)Cc2ccc(C(=O)NCc3ccccn3)o2)cc1	-1	-5%	50µM*	-6%	?
COCCn1c(N)c(S(=O)(=O)c2cccs2)c2nc3ccccc3nc21	-33*	-21%	-12%	-15%	-6%
